Measured values published in PubChem BioAssay AID602143 (Vanderbilt Specialized Chemistry Center, 2011).
Where “and” joins values, the source holds several entries; their conditions need not be identical. Equal entries are not always repeated. Calls of active or inactive are those of the source. Rule as the data show it: active = remaining activity below about 50%; inactive = the rest.

Each compound was assayed against Phospholipase D2 (Homo sapiens) (UniProt O14939) (assay: cellular phospholipase D2 activity inhibition – cell-based, HEK293, single concentration (AID 602143;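 also: tested at 200 nM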)). Details: HEK293 cellular PLD2 activity, percent of control; hits give low values.
Sequence of Phospholipase D2 (Homo sapiens) (O14939 whole entry, looked up): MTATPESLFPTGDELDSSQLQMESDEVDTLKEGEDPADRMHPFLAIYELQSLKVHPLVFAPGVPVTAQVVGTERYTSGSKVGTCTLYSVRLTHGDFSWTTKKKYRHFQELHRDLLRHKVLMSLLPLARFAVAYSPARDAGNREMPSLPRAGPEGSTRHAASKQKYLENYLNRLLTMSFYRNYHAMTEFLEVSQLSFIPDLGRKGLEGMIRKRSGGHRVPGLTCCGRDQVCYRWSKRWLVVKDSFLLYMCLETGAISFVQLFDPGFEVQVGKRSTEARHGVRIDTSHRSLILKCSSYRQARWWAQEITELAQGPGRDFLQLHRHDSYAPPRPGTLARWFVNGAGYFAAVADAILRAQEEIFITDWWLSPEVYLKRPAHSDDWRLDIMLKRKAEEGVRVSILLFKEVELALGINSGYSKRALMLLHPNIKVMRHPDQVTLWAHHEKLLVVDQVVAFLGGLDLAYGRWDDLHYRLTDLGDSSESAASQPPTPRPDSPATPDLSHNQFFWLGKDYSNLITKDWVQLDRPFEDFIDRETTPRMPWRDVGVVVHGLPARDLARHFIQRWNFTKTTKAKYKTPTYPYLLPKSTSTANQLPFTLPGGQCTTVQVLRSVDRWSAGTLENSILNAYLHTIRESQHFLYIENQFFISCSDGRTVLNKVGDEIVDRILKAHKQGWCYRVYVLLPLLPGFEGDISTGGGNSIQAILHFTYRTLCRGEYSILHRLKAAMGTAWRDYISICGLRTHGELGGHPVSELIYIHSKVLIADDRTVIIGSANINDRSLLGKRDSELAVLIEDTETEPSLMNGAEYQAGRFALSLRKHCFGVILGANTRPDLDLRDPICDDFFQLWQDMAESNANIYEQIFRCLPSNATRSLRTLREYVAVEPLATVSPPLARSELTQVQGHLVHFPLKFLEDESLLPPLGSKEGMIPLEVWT
Sequence of Phospholipase D2 (Homo sapiens) (O14939 whole entry, looked up): as above
In the case of `C[C@@H](CN1CCC2(CC1)CN(S(C)(=O)=O)c1ccccc12)NC(=O)c1cnc2ccccc2c1`, the remaining activity is reported as 136% (inactive).
For `O=C(NCCN1CCC(n2c(=O)[nH]c3ccccc32)CC1)C1CCc2ccccc2C1` (stereo not given), the remaining activity was 103% (inactive).
In the case of `O=C1c2ccccc2C(=O)N1CCCN1CCC(n2c(=O)[nH]c3cc(Cl)ccc32)CC1`, the remaining activity is reported as 74.6% (inactive).
For `C[C@@H](CN1CCC(n2c(=O)[nH]c3cc(-c4ccsc4)ccc32)CC1)NC(=O)[C@H]1C[C@@H]1c1ccccc1`, the remaining activity was 81.2% (inactive).
In the case of `C[C@@H](NC(=O)NCCN1CCC(n2c(=O)[nH]c3ccccc32)CC1)c1ccccc1`, the remaining activity is reported as 107% (inactive) and 123% (inactive).
